Calls of active or inactive are those of the source.
Tests used:
[1] = small molecules captured by biotinylated probe aFSTL3 – biochemical, small-molecule microarray, fluorescence 635/667, stem cell growth factor project, primary screen (AID 1064); conditions: higher = more signal;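 further: measures binding of the biotinylated anti-FSTL3 antibody to printed compounds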
[2] = binders from COS7 lysate, DM2A8 probe, primary screen, torsin A project, cell lysate, small-molecule microarray, fluorescence 635/667 (AID 1065); conditions: higher = more signal, COS7 lysate expressing mutant human TOR1A
[3] = small molecules captured by biotinylated probe aFGF2 – biochemical, small-molecule microarray, fluorescence 635/667, stem cell growth factor project, primary screen (AID 1067); conditions: higher = more signal;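 further: measures binding of biotinylated aFGF2 protein to printed compounds on slides; z-score merges feature fluorescence and signal-to-noise across triplicate slides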
[4] = small molecules captured by biotinylated probe aFGF10 – biochemical, small-molecule microarray, fluorescence 635/667, stem cell growth factor project, primary screen (AID 1071); conditions: higher = more signal;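 further: score merges 667 nm spot intensity and signal to noise from triplicate slides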
[5] = biological target: Neurogenic locus notch homolog protein 2 (Homo sapiens) (UniProt Q04721); assay: small molecules binding Notch2 protein – biochemical, small-molecule microarray, 635 nm fluorescence, stem cell growth factors, primary screen (AID 1073); conditions: higher = more signal
Chain of Neurogenic locus notch homolog protein 2 (Homo sapiens) (Q04721 whole entry, looked up, canonical isoform): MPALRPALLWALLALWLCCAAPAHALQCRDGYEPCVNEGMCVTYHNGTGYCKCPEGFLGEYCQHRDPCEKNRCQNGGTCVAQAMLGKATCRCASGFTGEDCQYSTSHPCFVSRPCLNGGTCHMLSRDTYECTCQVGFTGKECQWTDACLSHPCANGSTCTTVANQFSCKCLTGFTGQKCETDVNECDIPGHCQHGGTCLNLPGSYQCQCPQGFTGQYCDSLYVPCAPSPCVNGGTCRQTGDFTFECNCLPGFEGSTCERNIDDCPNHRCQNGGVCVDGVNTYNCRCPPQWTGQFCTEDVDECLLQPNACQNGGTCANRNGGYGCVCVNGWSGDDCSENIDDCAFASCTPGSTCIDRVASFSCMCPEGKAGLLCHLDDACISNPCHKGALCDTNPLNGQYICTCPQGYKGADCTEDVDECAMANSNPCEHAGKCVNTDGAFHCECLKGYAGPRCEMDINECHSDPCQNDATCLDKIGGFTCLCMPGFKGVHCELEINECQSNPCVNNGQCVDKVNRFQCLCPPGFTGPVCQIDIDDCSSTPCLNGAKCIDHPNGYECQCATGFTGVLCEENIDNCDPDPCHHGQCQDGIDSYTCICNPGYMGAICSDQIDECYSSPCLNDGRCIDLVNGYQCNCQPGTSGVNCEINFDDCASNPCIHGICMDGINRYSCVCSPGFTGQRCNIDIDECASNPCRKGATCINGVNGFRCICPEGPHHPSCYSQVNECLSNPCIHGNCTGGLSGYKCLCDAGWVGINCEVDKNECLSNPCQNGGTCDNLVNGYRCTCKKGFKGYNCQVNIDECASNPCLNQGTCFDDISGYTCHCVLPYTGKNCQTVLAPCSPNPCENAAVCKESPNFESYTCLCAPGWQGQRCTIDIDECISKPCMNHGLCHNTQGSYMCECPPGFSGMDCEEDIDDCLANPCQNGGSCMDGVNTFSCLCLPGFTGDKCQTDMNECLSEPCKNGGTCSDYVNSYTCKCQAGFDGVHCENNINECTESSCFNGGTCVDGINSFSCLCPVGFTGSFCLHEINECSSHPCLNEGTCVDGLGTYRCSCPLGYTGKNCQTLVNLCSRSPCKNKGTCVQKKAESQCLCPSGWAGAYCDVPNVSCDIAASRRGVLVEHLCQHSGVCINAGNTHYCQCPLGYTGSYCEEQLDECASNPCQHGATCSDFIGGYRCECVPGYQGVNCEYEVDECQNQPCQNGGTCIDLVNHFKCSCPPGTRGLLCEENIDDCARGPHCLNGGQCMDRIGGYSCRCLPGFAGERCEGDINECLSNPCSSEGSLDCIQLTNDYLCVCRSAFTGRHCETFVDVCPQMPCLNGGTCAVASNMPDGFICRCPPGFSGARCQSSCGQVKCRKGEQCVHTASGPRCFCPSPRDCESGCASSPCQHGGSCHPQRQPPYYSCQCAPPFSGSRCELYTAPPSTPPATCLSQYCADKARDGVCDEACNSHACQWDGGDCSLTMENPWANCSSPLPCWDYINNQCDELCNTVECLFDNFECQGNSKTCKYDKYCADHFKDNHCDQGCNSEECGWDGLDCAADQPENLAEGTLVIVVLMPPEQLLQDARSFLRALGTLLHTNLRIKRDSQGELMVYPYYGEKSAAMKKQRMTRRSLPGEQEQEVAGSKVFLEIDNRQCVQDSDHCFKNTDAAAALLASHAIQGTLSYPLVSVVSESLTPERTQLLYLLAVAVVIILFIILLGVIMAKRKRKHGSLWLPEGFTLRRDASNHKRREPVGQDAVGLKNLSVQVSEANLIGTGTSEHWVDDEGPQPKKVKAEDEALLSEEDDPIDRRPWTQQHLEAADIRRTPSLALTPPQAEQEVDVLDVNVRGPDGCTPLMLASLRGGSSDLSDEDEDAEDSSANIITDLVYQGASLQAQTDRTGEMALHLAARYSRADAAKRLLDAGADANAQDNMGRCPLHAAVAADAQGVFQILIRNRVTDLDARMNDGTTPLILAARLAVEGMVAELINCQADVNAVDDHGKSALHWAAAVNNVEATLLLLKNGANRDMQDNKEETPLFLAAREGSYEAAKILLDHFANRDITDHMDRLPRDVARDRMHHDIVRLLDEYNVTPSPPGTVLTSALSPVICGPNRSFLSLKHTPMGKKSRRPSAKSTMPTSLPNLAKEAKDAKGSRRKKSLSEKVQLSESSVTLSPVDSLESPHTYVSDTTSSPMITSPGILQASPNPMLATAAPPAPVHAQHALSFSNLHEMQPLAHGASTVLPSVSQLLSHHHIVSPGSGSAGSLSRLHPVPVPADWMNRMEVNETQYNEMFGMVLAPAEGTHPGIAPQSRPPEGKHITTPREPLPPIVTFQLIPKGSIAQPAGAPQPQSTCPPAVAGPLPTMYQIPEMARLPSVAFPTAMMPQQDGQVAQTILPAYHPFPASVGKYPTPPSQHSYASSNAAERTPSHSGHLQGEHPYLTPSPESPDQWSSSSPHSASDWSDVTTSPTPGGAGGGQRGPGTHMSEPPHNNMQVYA

[6] = biological target: Pro-neuregulin-1, membrane-bound isoform (Homo sapiens) (UniProt Q02297); assay: small molecules binding neuregulin-1 protein – biochemical, small-molecule microarray, fluorescence 635/667, psychiatric disease protein project, primary screen (AID 1075); conditions: NRG1 binding, 635 nm fluorescence, higher = more signal;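 further: score combines 667 nm spot fluorescence with signal to noise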
Chain of Pro-neuregulin-1, membrane-bound isoform (Homo sapiens) (Q02297 whole entry, looked up, the tested form may be a part, canonical isoform): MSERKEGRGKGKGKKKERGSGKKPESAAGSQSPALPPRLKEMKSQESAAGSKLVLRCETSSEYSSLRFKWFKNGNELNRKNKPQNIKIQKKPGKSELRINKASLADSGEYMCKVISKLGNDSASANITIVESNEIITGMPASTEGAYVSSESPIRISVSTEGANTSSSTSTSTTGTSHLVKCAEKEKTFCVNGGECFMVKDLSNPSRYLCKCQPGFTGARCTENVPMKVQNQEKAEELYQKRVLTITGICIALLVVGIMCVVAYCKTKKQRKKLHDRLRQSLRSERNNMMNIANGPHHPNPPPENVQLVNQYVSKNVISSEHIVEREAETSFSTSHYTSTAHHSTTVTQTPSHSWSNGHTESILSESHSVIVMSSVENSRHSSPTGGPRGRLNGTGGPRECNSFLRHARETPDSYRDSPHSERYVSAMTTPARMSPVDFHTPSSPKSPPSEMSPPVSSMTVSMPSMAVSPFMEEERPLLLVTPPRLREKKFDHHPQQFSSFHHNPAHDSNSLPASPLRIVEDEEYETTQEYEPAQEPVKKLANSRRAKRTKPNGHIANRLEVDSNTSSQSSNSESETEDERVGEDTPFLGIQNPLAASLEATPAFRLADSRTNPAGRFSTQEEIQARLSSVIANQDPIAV

[7] = tested on: Neuregulin-1 EGF-like domain; assay: small molecules binding NRG1 EGF domain – biochemical, small-molecule microarray, 635 nm fluorescence, primary screen (AID 1081); conditions: higher = more signal;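 further: binding of the protein to compounds printed on small-molecule microarray slides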
[8] = FRG1 expression reporter modulators in myotubes – cell-based, C2C12 myotubes, firefly/Renilla luciferase, luminescence, FRG1 inhibition for FSHD, primary screen (AID 1084); conditions: FRG1 promoter luciferase, higher = more signal, called active from +8 up or from −8 down
[9] = small molecules captured by biotinylated probe aFST – biochemical, small-molecule microarray, fluorescence 635/667, stem cell growth factor project, primary screen (AID 1086); conditions: higher = more signal;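 further: score merges 667 nm fluorescence with signal-to-noise of each printed compound spot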
[10] = binders of probe aHhip on microarray, primary screen, stem cell growth factor project, biochemical, small-molecule microarray, fluorescence 635/667 (AID 1087); conditions: higher = more signal;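 further: score merges spot fluorescence at 667nm with spot signal to noise ratio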

Structure (SMILES)	composite z-score [1]	composite z-score [2]	composite z-score [3]	composite z-score [4]	composite z-score [5]	composite z-score [6]	composite z-score [7]	z-score [8]	composite z-score [9]	composite z-score [10]
COc1ccc([C@H]2OC[C@@H]3C[C@@H](Cc4ccccc4)C(=O)N32)cc1	-0.446	0.466	0.0216	0.526	0.426	-0.103	1.11	-3.02 (inactive)	0.357	0.115
C[N+](C)(C)CCCCNC(=O)[C@H]1C[C@H]2C(=O)N3CCC[C@H]3C(=O)N2[C@H]1c1cccc(OCCO)c1	0.397	0.442	-0.154	-0.194	-0.568	-0.235	0.807	2.19 (inactive)	0.412	0.0053
C=CCOC(=O)[C@H]1[C@@H]2C(=O)O[C@@H](c3ccccc3)[C@@H](c3ccccc3)N2[C@@H](c2ccc(OCCOC(=O)[C@H]3C[C@H]4C(=O)N[C@@H](CCCC[N+](C)(C)C)C(=O)N4[C@H]3c3ccc(O)cc3)cc2)[C@]12C(=O)Nc1ccc(I)cc12	-0.301	1.33	-0.0904	-0.333	-0.295	2.05	0.595	2.93 (inactive)	-0.333	0.6
CC(=O)NCCCC[C@@H]1NC(=O)[C@@H]2C[C@H](C(=O)NCCCCCNC(=O)CS)[C@H](c3cccc(OCCO)c3)N2C1=O	-0.525	-0.047	-0.211	0.37	0.121	-0.122	0.709	0.618 (inactive)	-0.195	-0.212
COCCOC(=O)N1C(=O)[C@@]2(c3cc(C#CC4(O)CCCCCC4)ccc31)[C@H](c1ccc(OCCO)cc1)N1[C@H](c3ccccc3)[C@H](c3ccccc3)OC(=O)[C@H]1[C@@H]2C(=O)N1CCN(c2ncccn2)CC1	-0.407	0.485	-0.0242	0.612	1.03	1.09	0.966	-0.254 (inactive)	0.557	-0.0645
[N-]=[N+]=Nc1ccccc1[C@H]1OC(c2ccc(OCCCO)cc2)=N[C@@]1(CCS(=O)(=O)c1ccccc1)C(=O)NCC(O)CO (stereo not given in full)	0.408	0.652	0.0367	0.543	1.35	1.75	1.3	5.85 (inactive)	1.1	-0.283
O=C1C[C@@](C(=O)NCCN2CCOCC2)(c2ccc([N+](=O)[O-])cc2)[C@@H](c2ccc(CO)cc2I)N1CC12CC3CC(CC(C3)C1)C2	-0.168	0.47	0.0232	0.569	0.926	1.64	1.37	-2.84 (inactive)	0.45	0.192
C[N+](C)(C)CCCCCCNC(=O)[C@@H]1C[C@@H]2C(=O)N[C@@H](Cc3ccccc3)C(=O)N2[C@@H]1c1cccc(OCCO)c1	-0.0274	0.673	-0.0969	0.44	-0.165	1.2	1.34	1.5 (inactive)	0.143	0.236
C=C(CCCC)/C(=C/C[C@H](OC(C)=O)c1ccccc1OCCO)c1cc(C(=O)OC)ccc1OC	-0.198	-0.268	-0.134	0.339	-0.264	-0.35	0.48	-0.214 (inactive)	-0.201	-0.134
CCN(CC)c1ccc(N2CC=CC34O[C@@H]5C=CCCOC(=O)C5[C@H]3C(=O)N(CCCCCCO)[C@@H]4C2=O)cc1 (stereo not given in full)	-0.16	0.345	-0.16	-0.286	-0.439	-0.173	1.6	-0.959 (inactive)	-0.581	-0.249
[N-]=[N+]=NCc1ccccc1[C@@H]1OC(c2ccc(OCCCO)cc2)=N[C@]1(Cc1ccccc1)C(=O)NCC(O)CO (stereo not given in full)	0.798	0.42	0.126	0.343	-0.119	1.84	1.2	-0.339 (inactive)	0.421	0.132
CCCC[C@H]1OB(O)C[C@H]2C1=C(COC)Cn1c(=O)n(-c3ccccc3)c(=O)n12	-0.516	0.107	-0.157	0.392	0.325	-0.19	0.484	0.103 (inactive)	0.199	-0.236
Cc1ccc([C@@H]2C[C@@H](Sc3ccccc3)[C@H](C(=O)O)CN2S(=O)(=O)c2ccc(C)cc2)cc1	-0.0057	0.414	0.0512	0.983	1.59	1.57	1.35	-3.65 (inactive)	0.936	0.0373
C=C(COC)C(=O)CC[C@@H](OC(C)=O)c1ccc(CO)o1	-0.263	0.0091	-0.147	0.764	-0.102	-0.0949	0.611	0.632 (inactive)	0.316	0.142
COc1ccc(CCNC(=O)[C@@]2(Sc3ccc(C)cc3)CC(=O)N(C3Cc4ccccc4C3)[C@@H]2c2ccc(CO)cc2I)cc1	0.538	0.0778	-0.0558	-0.183	-0.813	1.54	0.948	-0.518 (inactive)	0.0627	0.0854
C=C(CCCC)C(=O)CC[C@@H](OC(=O)c1ccccc1-c1ccccc1C(=O)O)c1ccc(OCCO)cc1	-0.281	0.358	-0.128	0.826	-0.278	0.529	0.562	-0.109 (inactive)	0.135	0.011
CC(C)C(O)C1C=CC2C(=O)NC(=O)C2N1Nc1ccc(Cl)cc1Cl (stereo not given)	0.889	0.206	-0.0675	-0.0108	0.514	1.98	1.16	-0.903 (inactive)	0.464	-0.0645
CC#CC(=O)Oc1ccccc1C=CC(=O)OCC	-0.156	-0.0011	-0.0268	0.238	0.53	0.133	0.448	0.809 (inactive)	0.163	-0.125
C=C[C@H](CO)NS(=O)(=O)c1ccc(Br)cc1	-0.42	0.213	-0.116	0.243	0.315	0.456	0.827	0.297 (inactive)	0.447	0.257
CN1C(=O)C2C=CC(C(O)C3CC=CCC3)N(N(c3ccccc3)c3ccccc3)C2C1=O (stereo not given)	0.677	-0.0811	0.0247	-0.0455	0.172	-0.282	0.33	-0.654 (inactive)	0.408	-0.137
COC(=O)[C@@]1(Cc2ccccc2)[C@H]2c3cc(C(=O)N(C)C)n(Cc4ccsc4Br)c3C[C@H]2CN1C(=O)c1ccccc1	0.102	0.106	0.215	0.746	1.61	0.823	1.12	0.332 (inactive)	1.67	-0.113
CCc1cccc(NC(=O)O[C@H]2[C@H](OC(=O)Nc3ccccc3-c3ccccc3)[C@@H](OC(=O)Nc3ccccc3-c3ccccc3)[C@@H](OC)O[C@@H]2CO)c1	-0.283	0.79	0.14	0.806	1.6	1.88	1.27	1.38 (inactive)	1.32	-0.104
CCCCN1CC=CC23O[C@@H]4C=CCCOC(=O)C4[C@H]2C(=O)N(CCCCCCO)[C@@H]3C1=O (stereo not given in full)	-0.206	-0.596	-0.246	-0.309	-1.1	1.2	1.41	0.357 (inactive)	-0.422	-0.7
O=C1O[C@@H](c2ccccc2)[C@@H](c2ccccc2)N2[C@@H](c3ccccc3OCCO)[C@]3(C(=O)Nc4ccc(C#CC5=CCCCC5)cc43)[C@@H](C(=O)N3CCCCCCC3)[C@H]12	3.71	2.23	0.978	1.14	1.65	2.07	1.07	-0.27 (inactive)	3.59	3.84
CCCc1cc2c(n1Cc1cc(F)cc(F)c1)C(C)C1CN(C(=O)c3ccccc3)C(C)(C(=O)OC)C21 (stereo not given)	1.25	1.77	0.256	0.426	1.71	1.62	1.18	0.0046 (inactive)	1.58	0.441
COc1cc(COC(C)=O)ccc1OC(C)=O	0.299	-0.0075	0.188	0.209	0.137	0.14	-0.464	-0.681 (inactive)	0.408	0.318
COc1cc(NN2C(C(O)c3ccco3)C=CC3C(=O)N(c4ccccc4)C(=O)C32)cc(OC)c1OC (stereo not given)	-0.178	-0.218	-0.116	0.127	0.723	1.18	1.21	0.889 (inactive)	0.162	-0.0215
O=C(CS)NCCCCCCNC(=O)[C@@H]1C[C@@H]2C(=O)N[C@@H](Cc3ccccc3)C(=O)N2[C@@H]1c1cccc(OCCO)c1	0.0549	0.94	0.0589	0.956	1.08	0.659	1.23	3.09 (inactive)	0.616	-0.0994
O=C1O[C@H](c2ccccc2)[C@H](c2ccccc2)N2[C@H]1[C@@H](C(=O)N1CCCCCCC1)[C@]1(C(=O)Nc3ccc(C#CCCO)cc31)[C@H]2c1ccccc1OCCO	3.95	2.92	1.08	1.62	1.72	2.85	1.37	-0.851 (inactive)	3.77	4.26

— PubChem BioAssay
